Experimental data reported in the supplement of paper PMC8975748.
Where a name gives a salt, the structure may show the parent alone. ± gives the standard deviation of the averaged measurements.

Assays:
[1] = system: Saccharomyces cerevisiae BY4741 SeMeCo community; assay: mean cell size (pixel area) (pixels); higher = larger cells; conditions: 10 µM; 24 h; SM minimal medium
How it was run: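 Yeast cells were fixed with paraformaldehyde, imaged by automated confocal microscopy and analysed in Harmony to obtain mean cell pixel area per well. They came from a four-plasmid fluorescent Saccharomyces cerevisiae BY4741 community, each plasmid complementing one auxotrophy and carrying a fluorescent marker. Before imaging, 70 µl of culture at OD600 = 0.3 was incubated for 24 h in SM medium in 384-well plates predosed acoustically with drug (final 10 µM). Values are means of 3 replicates. Same SeMeCo high-content imaging drug screen: Selleck FDA-approved drugs at 10 µM, 24 h in SM medium, 384-well plates, 3 replicates.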

[2] = system: Saccharomyces cerevisiae BY4741 SeMeCo community; assay: z-score of prototroph abundance vs DMSO median; higher = larger share of this subpopulation than in DMSO controls; conditions: 10 µM; 24 h; SM minimal medium; subpopulation (auxotrophy): Prototroph
How it was run: (§1)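 A community of Saccharomyces cerevisiae BY4741 was built from four plasmids that each restored one auxotrophy and encoded a distinct fluorescent protein. Pre-grown overnight to OD600 1.0 and diluted to 0.3, it was dispensed at 70 µl into 384-well plates acoustically predosed with library drugs for a final 10 µM, and grown 24 h in minimal SM medium. Cells were then paraformaldehyde-fixed and imaged by automated confocal microscopy. Thresholds and autofluorescence correction came from single-auxotroph fluorescent strains, and each subpopulation's abundance was scored as a z-score relative to the vehicle-well median.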

[3] = system: Saccharomyces cerevisiae BY4741 SeMeCo community; assay: z-score of subpopulation abundance vs DMSO median, subpopulation auxotrophic for L; higher = larger share of this subpopulation than in DMSO controls; conditions: 10 µM; 24 h; SM minimal medium; subpopulation (auxotrophy): L
How it was run: as §1

[4] = system: Saccharomyces cerevisiae BY4741 SeMeCo community; assay: z-score of subpopulation abundance vs DMSO median, subpopulation auxotrophic for U; higher = larger share of this subpopulation than in DMSO controls; conditions: 10 µM; 24 h; SM minimal medium; subpopulation (auxotrophy): U
How it was run: as §1

[5] = system: Saccharomyces cerevisiae BY4741 SeMeCo community; assay: z-score of subpopulation abundance vs DMSO median, subpopulation auxotrophic for H; higher = larger share of this subpopulation than in DMSO controls; conditions: 10 µM; 24 h; SM minimal medium; subpopulation (auxotrophy): H
How it was run: as §1

[6] = system: Saccharomyces cerevisiae BY4741 SeMeCo community; assay: z-score of subpopulation abundance vs DMSO median, subpopulation auxotrophic for LU; higher = larger share of this subpopulation than in DMSO controls; conditions: 10 µM; 24 h; SM minimal medium; subpopulation (auxotrophy): LU
How it was run: as §1

[7] = system: Saccharomyces cerevisiae BY4741 SeMeCo community; assay: z-score of subpopulation abundance vs DMSO median, subpopulation auxotrophic for LM; higher = larger share of this subpopulation than in DMSO controls; conditions: 10 µM; 24 h; SM minimal medium; subpopulation (auxotrophy): LM
How it was run: as §1

[8] = system: Saccharomyces cerevisiae BY4741 SeMeCo community; assay: z-score of subpopulation abundance vs DMSO median, subpopulation auxotrophic for HM; higher = larger share of this subpopulation than in DMSO controls; conditions: 10 µM; 24 h; SM minimal medium; subpopulation (auxotrophy): HM
How it was run: as §1

[9] = system: Saccharomyces cerevisiae BY4741 SeMeCo community; assay: z-score of subpopulation abundance vs DMSO median, subpopulation auxotrophic for HU; higher = larger share of this subpopulation than in DMSO controls; conditions: 10 µM; 24 h; SM minimal medium; subpopulation (auxotrophy): HU
How it was run: as §1

[10] = system: Saccharomyces cerevisiae BY4741 SeMeCo community; assay: z-score of subpopulation abundance vs DMSO median, subpopulation auxotrophic for UM; higher = larger share of this subpopulation than in DMSO controls; conditions: 10 µM; 24 h; SM minimal medium; subpopulation (auxotrophy): UM
How it was run: as §1

[11] = system: Saccharomyces cerevisiae BY4741 SeMeCo community; assay: z-score of subpopulation abundance vs DMSO median, subpopulation auxotrophic for HL; higher = larger share of this subpopulation than in DMSO controls; conditions: 10 µM; 24 h; SM minimal medium; subpopulation (auxotrophy): HL
How it was run: as §1

[12] = system: Saccharomyces cerevisiae BY4741 SeMeCo community; assay: z-score of subpopulation abundance vs DMSO median, subpopulation auxotrophic for HLU; higher = larger share of this subpopulation than in DMSO controls; conditions: 10 µM; 24 h; SM minimal medium; subpopulation (auxotrophy): HLU
How it was run: as §1

[13] = system: Saccharomyces cerevisiae BY4741 SeMeCo community; assay: z-score of subpopulation abundance vs DMSO median, subpopulation auxotrophic for HLM; higher = larger share of this subpopulation than in DMSO controls; conditions: 10 µM; 24 h; SM minimal medium; subpopulation (auxotrophy): HLM
How it was run: as §1

[14] = system: Saccharomyces cerevisiae BY4741 SeMeCo community; assay: z-score of subpopulation abundance vs DMSO median, subpopulation auxotrophic for HUM; higher = larger share of this subpopulation than in DMSO controls; conditions: 10 µM; 24 h; SM minimal medium; subpopulation (auxotrophy): HUM
How it was run: as §1

[15] = system: Saccharomyces cerevisiae BY4741 SeMeCo community; assay: z-score of subpopulation abundance vs DMSO median, subpopulation auxotrophic for LUM; higher = larger share of this subpopulation than in DMSO controls; conditions: 10 µM; 24 h; SM minimal medium; subpopulation (auxotrophy): LUM
How it was run: as §1

[16] = system: Saccharomyces cerevisiae BY4741 SeMeCo community; assay: z-score of subpopulation abundance vs DMSO median, subpopulation auxotrophic for HLUM; higher = larger share of this subpopulation than in DMSO controls; conditions: 10 µM; 24 h; SM minimal medium; subpopulation (auxotrophy): HLUM
How it was run: as §1

[17] = system: Saccharomyces cerevisiae BY4741 SeMeCo community; assay: z-score of subpopulation abundance vs DMSO median, subpopulation auxotrophic for M; higher = larger share of this subpopulation than in DMSO controls; conditions: 10 µM; 24 h; SM minimal medium; subpopulation (auxotrophy): M
How it was run: as §1

Compound	mean cell size [1]	z-score of prototroph abundance [2]	z-score of subpopulation abundance [3]	z-score of subpopulation abundance [4]	z-score of subpopulation abundance [5]	z-score of subpopulation abundance [6]	z-score of subpopulation abundance [7]	z-score of subpopulation abundance [8]	z-score of subpopulation abundance [9]	z-score of subpopulation abundance [10]	z-score of subpopulation abundance [11]	z-score of subpopulation abundance [12]	z-score of subpopulation abundance [13]	z-score of subpopulation abundance [14]	z-score of subpopulation abundance [15]	z-score of subpopulation abundance [16]	z-score of subpopulation abundance [17]
CCCCOc1cc(C(=O)OCCN(CC)CC)ccc1N [Oxybuprocaine HCl]	12.6 ± 0.3	-0.08	0.22	-0.29	-0.22	-0.72	0.31	0.19	0.6	-0.55	0.21	-0.16	1.25	0.57	0.25	0.34	–
COc1ccnc(C[S+]([O-])c2nc3cc(OC(F)F)ccc3[nH]2)c1OC (stereo not given) [Pantoprazole]	12.4 ± 0.15	-0.32	–	–	1.49	–	0.04	-0.27	–	-0.26	0.9	1.13	0.09	-0.2	-0.41	–	0.27
CN(C)CCC=C1c2ccccc2C=Cc2ccccc21 [Cyclobenzaprine HCl]	12.59 ± 0.046	-0.37	-0.14	1.16	-0.68	-0.04	0.01	-0.88	0.59	1.09	-0.13	-0.46	0.13	-0.09	-0.09	0.14	–
CC1(C)S[C@@H]2[C@H](NC(=O)[C@H](N)c3ccccc3)C(=O)N2[C@H]1C(=O)OCOC(=O)[C@@H]1N2C(=O)C[C@H]2S(=O)(=O)C1(C)C [Sultamicillin]	12.26 ± 0.082	-1.74	1.05	0.83	1.56	–	–	0.78	–	0.83	2.28	1.83	–	1.4	1.13	0.86	0.2
CN(Cc1ccc(C(C)(C)C)cc1)Cc1cccc2ccccc12 [Butenafine HCl]	12.2 ± 0.22	1.36	-0.23	-1.08	–	–	–	-1.43	-0.86	–	-0.63	-0.68	–	-1.45	–	0.01	0.23
C#C[C@]1(O)CC[C@H]2[C@@H]3CCc4cc(O)ccc4[C@H]3CC[C@@]21C [Ethinyl Estradiol]	12.8 ± 0.2	1.23	-0.55	-1.01	0.36	–	-0.77	0	–	-1.64	-0.69	-0.36	–	-0.88	-1.48	-1.02	0.05
CN(C)CCOc1ccc(/C(=C(/CCCl)c2ccccc2)c2ccccc2)cc1 [Toremifene Citrate]	12.1 ± 0.2	-1.18	–	0.79	2.17	–	0.69	0.66	2.51	0.54	–	1.1	–	0.27	0.81	-0.23	-0.37
